Common to all, as to test: DAPPL (digital affinity profiling via proximity ligation, sequencing); 10 mM Tris-HCl pH 7.5, 50 mM NaCl, 1 mM DTT, 4% glycerol, room temperature, 30 min; GST-TFs on glutathione beads, 16-mer random dsDNA library, 0.1% formaldehyde crosslink after washing; high values mean tight binding
Holding throughout (settings): protein: recombinant; tags: N-terminal GST; dsDNA, one strand shown

Experiment [1] addresses T1, FLI1 (Homo sapiens, UniProt Q01543 1-452).
T1 sequence: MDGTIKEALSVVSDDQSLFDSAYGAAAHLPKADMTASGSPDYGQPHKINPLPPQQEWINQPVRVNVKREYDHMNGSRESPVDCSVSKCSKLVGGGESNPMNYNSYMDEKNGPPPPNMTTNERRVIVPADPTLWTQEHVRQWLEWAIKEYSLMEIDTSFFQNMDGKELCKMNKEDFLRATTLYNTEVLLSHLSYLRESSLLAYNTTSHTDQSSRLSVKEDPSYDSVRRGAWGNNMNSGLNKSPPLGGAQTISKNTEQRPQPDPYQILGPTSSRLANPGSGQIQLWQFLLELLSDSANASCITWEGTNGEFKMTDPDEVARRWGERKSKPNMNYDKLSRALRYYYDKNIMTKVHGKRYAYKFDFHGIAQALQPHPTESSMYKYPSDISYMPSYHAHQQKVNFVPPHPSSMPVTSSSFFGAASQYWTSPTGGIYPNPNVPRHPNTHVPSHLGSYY
The method, boiled down: (§1)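 Sequencing on an Illumina NextSeq500 followed washing, crosslinking with 0.1% formaldehyde, proximity ligation (BsaI/T4 ligase, 1 h, 37 °C) and PCR amplification of pools that had been incubated for 30 min at room temperature with 200 nmole of a random double-stranded 16-mer DNA library in Tris/NaCl/DTT/glycerol buffer. Each pool held DNA-barcoded human transcription factors, expressed in yeast as GST fusions and captured on glutathione beads, plus a tag-only sample. Binding signal is a hexamer's read frequency for a factor divided by its frequency in the tag-only sample.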

Experiment [2] concerns the target T2, ELK1 (Homo sapiens, UniProt P19419 1-428).
T2 sequence: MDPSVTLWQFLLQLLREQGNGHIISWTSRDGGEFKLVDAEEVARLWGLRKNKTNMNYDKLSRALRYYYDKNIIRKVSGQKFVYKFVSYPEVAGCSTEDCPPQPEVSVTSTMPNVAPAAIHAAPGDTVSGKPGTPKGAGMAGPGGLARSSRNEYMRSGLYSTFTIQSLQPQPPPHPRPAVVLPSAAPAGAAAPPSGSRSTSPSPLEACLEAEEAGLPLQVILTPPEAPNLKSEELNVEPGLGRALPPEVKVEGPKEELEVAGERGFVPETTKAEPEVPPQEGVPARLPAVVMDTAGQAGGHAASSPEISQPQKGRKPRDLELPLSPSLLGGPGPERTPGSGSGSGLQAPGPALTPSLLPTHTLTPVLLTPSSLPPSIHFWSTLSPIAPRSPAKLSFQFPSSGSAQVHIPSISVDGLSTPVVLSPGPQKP
The method in brief:
as §1

The target of experiment [3] is T3, GABPA (Homo sapiens, UniProt Q06546 1-454).
T3 sequence: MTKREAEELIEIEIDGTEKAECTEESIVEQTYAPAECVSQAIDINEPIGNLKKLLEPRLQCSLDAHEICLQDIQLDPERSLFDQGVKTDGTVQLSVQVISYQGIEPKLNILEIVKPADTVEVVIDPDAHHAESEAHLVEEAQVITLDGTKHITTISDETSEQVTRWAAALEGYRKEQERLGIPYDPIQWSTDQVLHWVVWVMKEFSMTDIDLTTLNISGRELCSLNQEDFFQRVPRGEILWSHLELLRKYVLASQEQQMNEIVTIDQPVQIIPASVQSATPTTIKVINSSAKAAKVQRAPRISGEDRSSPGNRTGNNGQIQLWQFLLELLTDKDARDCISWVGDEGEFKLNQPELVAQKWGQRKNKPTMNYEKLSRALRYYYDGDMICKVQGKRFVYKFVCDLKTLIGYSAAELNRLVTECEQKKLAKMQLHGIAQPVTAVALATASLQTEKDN
The method in brief: as §1

For experiment [4], the target named is T4, ERG (Homo sapiens, UniProt P11308 1-479).
T4 sequence: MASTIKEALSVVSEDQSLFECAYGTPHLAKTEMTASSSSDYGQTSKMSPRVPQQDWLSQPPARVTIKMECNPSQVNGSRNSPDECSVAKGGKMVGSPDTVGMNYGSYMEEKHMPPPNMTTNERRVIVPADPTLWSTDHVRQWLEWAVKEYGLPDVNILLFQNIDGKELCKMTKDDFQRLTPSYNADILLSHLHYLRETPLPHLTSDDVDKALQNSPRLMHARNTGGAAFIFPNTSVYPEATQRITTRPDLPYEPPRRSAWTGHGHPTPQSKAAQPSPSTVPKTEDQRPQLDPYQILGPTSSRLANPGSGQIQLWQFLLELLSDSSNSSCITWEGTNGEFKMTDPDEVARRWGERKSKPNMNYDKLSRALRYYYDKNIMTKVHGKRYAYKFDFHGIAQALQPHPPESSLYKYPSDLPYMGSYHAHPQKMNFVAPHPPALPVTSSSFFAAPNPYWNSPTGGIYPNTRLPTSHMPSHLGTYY
The method in brief: as §1

The target in experiment [5] is ELF1 (Homo sapiens, UniProt P32519 1-619). The method in brief:
as §1

The target in experiment [6] is T5, EHF (Homo sapiens, UniProt Q9NZC4 1-300).
T5 sequence: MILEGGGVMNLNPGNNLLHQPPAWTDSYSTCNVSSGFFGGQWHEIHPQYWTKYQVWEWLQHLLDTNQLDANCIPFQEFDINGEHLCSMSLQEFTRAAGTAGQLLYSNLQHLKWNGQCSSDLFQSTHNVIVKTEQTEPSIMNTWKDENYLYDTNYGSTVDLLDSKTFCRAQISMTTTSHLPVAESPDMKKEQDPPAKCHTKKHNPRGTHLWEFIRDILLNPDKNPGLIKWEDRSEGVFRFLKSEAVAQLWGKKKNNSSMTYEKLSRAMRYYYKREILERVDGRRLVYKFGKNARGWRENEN
The method in brief: as §1

In experiment [7] the target is SPI1 (Homo sapiens, UniProt P17947 1-270). The method, boiled down: as §1
For experiment [8], the target named is SPIB (Homo sapiens, UniProt Q01892 1-262). The method in brief:
as §1

The target of experiment [9] is T6, ELK3 (Homo sapiens, UniProt P41970 1-407).
T6 sequence: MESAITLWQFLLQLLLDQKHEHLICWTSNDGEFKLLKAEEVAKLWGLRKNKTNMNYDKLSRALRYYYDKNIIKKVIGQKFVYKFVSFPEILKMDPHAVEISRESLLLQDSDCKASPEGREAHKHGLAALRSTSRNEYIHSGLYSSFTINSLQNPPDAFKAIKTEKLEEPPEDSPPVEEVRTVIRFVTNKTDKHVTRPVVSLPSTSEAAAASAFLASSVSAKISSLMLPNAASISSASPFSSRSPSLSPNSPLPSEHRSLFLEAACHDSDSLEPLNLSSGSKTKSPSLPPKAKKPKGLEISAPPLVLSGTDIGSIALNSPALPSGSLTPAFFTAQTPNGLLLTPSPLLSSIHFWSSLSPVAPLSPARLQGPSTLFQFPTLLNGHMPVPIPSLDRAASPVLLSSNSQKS
The method in brief:
as §1

ELF1, sequence (P32519 whole entry): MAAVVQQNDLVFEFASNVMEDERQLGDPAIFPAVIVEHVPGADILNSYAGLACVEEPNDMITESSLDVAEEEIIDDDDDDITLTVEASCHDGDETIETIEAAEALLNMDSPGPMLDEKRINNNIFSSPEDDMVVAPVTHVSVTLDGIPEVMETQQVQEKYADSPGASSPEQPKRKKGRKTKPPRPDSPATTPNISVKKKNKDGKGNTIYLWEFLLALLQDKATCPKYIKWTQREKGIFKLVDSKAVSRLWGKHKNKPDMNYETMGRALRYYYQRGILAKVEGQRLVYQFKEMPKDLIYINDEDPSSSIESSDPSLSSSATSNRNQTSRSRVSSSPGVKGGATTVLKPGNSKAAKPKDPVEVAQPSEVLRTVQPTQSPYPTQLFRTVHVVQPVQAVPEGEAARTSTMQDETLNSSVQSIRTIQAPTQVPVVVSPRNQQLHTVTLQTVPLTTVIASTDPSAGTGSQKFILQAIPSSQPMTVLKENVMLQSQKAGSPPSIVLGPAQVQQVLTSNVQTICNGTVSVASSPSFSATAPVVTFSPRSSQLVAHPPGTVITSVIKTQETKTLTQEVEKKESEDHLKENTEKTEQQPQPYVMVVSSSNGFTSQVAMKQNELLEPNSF
SPIB, sequence (Q01892 whole entry): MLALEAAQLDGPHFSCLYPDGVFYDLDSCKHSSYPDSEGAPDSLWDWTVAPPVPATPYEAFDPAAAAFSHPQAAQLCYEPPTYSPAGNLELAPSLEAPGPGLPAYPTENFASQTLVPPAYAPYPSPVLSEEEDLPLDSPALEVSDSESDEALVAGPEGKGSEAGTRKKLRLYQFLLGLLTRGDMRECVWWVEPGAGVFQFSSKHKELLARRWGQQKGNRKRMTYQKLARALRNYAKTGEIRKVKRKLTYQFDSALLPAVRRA

For ATGAAC, the binding signal is 1.31 fold enrichment (6-mer frequency, TF over GST control) in experiment [1]; 1.28 fold enrichment (6-mer frequency, TF over GST control) in [2]; 1.27 fold enrichment (6-mer frequency, TF over GST control) in experiment [3]; 1.19 fold enrichment (6-mer frequency, TF over GST control) in [4]; 1.27 fold enrichment (6-mer frequency, TF over GST control) in [5]; 1.32 fold enrichment (6-mer frequency, TF over GST control) in [6]. Further, the binding signal in [7] was 1.21 fold enrichment (6-mer frequency, TF over GST control); in experiment [8], 1.27 fold enrichment (6-mer frequency, TF over GST control); in experiment [9], 1.44 fold enrichment (6-mer frequency, TF over GST control).

Regarding CAAAAT, the binding signal in experiment [1] is 1.16 fold enrichment (6-mer frequency, TF over GST control); in experiment [2], 1.11 fold enrichment (6-mer frequency, TF over GST control); in [3] it was 1.2 fold enrichment (6-mer frequency, TF over GST control); in experiment [4], 1.27 fold enrichment (6-mer frequency, TF over GST control); in experiment [5], 1.18 fold enrichment (6-mer frequency, TF over GST control); in experiment [6], 1.16 fold enrichment (6-mer frequency, TF over GST control). Further, the binding signal in [7] was 1.28 fold enrichment (6-mer frequency, TF over GST control); in experiment [8], 1.18 fold enrichment (6-mer frequency, TF over GST control); in experiment [9], 1.21 fold enrichment (6-mer frequency, TF over GST control).

Regarding ACTATT, the binding signal in [1] was 1.29 fold enrichment (6-mer frequency, TF over GST control); in experiment [2] it was 1.17 fold enrichment (6-mer frequency, TF over GST control); in experiment [3], 1.33 fold enrichment (6-mer frequency, TF over GST control); in experiment [4], 1.3 fold enrichment (6-mer frequency, TF over GST control); in experiment [5], 1.27 fold enrichment (6-mer frequency, TF over GST control); in experiment [6], 1.3 fold enrichment (6-mer frequency, TF over GST control). Besides, the binding signal is 1.22 fold enrichment (6-mer frequency, TF over GST control) in experiment [7]; 1.26 fold enrichment (6-mer frequency, TF over GST control) in experiment [8]; 1.28 fold enrichment (6-mer frequency, TF over GST control) in experiment [9].

Consider AAAATG, for which the binding signal in experiment [1] is 1.17 fold enrichment (6-mer frequency, TF over GST control); in experiment [2], 1.15 fold enrichment (6-mer frequency, TF over GST control); in [3], 1.16 fold enrichment (6-mer frequency, TF over GST control); in experiment [4], 1.2 fold enrichment (6-mer frequency, TF over GST control); in [5] it was 1.15 fold enrichment (6-mer frequency, TF over GST control); in experiment [6] it was 1.21 fold enrichment (6-mer frequency, TF over GST control). Also, the binding signal is 1.37 fold enrichment (6-mer frequency, TF over GST control) in experiment [7]; 1.26 fold enrichment (6-mer frequency, TF over GST control) in experiment [8]; 1.18 fold enrichment (6-mer frequency, TF over GST control) in [9].

With ACTTTC, the binding signal was 1.55 fold enrichment (6-mer frequency, TF over GST control) in experiment [1]; 1.65 fold enrichment (6-mer frequency, TF over GST control) in [2]; 1.59 fold enrichment (6-mer frequency, TF over GST control) in [3]; 1.46 fold enrichment (6-mer frequency, TF over GST control) in [4]; 1.63 fold enrichment (6-mer frequency, TF over GST control) in experiment [5]; 1.59 fold enrichment (6-mer frequency, TF over GST control) in experiment [6]. In addition, the binding signal in experiment [7] is 1.66 fold enrichment (6-mer frequency, TF over GST control); in experiment [8], 1.7 fold enrichment (6-mer frequency, TF over GST control); in [9], 1.62 fold enrichment (6-mer frequency, TF over GST control).

GCCTTA: the binding signal in [1] was 1.15 fold enrichment (6-mer frequency, TF over GST control); in experiment [2], 1.21 fold enrichment (6-mer frequency, TF over GST control); in experiment [3] it was 1.26 fold enrichment (6-mer frequency, TF over GST control); in experiment [4], 1.21 fold enrichment (6-mer frequency, TF over GST control); in experiment [5], 1.17 fold enrichment (6-mer frequency, TF over GST control); in experiment [6], 1.11 fold enrichment (6-mer frequency, TF over GST control). Besides, the binding signal in [7] was 1.13 fold enrichment (6-mer frequency, TF over GST control); in experiment [8], 1.27 fold enrichment (6-mer frequency, TF over GST control); in experiment [9] it was 1.15 fold enrichment (6-mer frequency, TF over GST control).

Turning to CGAATA, the binding signal is 1.09 fold enrichment (6-mer frequency, TF over GST control) in [1]; 1.23 fold enrichment (6-mer frequency, TF over GST control) in experiment [2]; 1.17 fold enrichment (6-mer frequency, TF over GST control) in experiment [3]; 1.07 fold enrichment (6-mer frequency, TF over GST control) in experiment [4]; 1.28 fold enrichment (6-mer frequency, TF over GST control) in experiment [5]; 1.2 fold enrichment (6-mer frequency, TF over GST control) in experiment [6]. Besides, the binding signal was 1.13 fold enrichment (6-mer frequency, TF over GST control) in experiment [7]; 1.11 fold enrichment (6-mer frequency, TF over GST control) in [8]; 1.21 fold enrichment (6-mer frequency, TF over GST control) in [9].
